Measured values: PubChem BioAssay (NCI)
About 83,000 compounds went through this panel and 20% of them were active in at least one assay; those are over-represented in the sample as a whole.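 Interpretation: 100, growth as untreated; towards 0, rising growth inhibition; 0, no net growth; 0 to -100, cell death. Compounds scoring below 10 were considered active.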 A number with no mark means an inactive call. Activity calls are given as the source filed them.

The compounds below were run on KM12 colon (assay: NCI-60 one-dose screen, 48 h (100 = growth as untreated, 0 = no growth, -100 = all killed)). Conditions: 10 µM unless noted.

SMILES | growth
CCOC(=O)c1cnc2c(OC)ccc(OC)c2c1Cl | 101%
NS(=O)(=O)c1ccc(Nc2nc(O)c(/C=C3\C=Nc4ccccc43)s2)cc1 | 95.6%
CNC(=O)NN | 101%
Cc1cc(O[C@@H]2O[C@@H](C)[C@H](O)[C@@H](O)[C@H]2O)c2c3c(c(O[C@@H]4O[C@@H](C)[C@H](O)[C@@H](O)[C@H]4O)cc2c1)C(=O)c1c(O)cccc1C3=O | 86.8%
Cc1cccc(Cc2cnc(NC(=O)CCc3ccc(C)o3)s2)c1 | 12.6%
C=CC(=O)NC(=O)Nc1ccccc1Cl | 96.4%
COc1cccc(-c2nc3sccn3c2-c2ccnc(NCCNC(=O)c3ccccc3)n2)c1 | 87.8%
COc1ccc(-c2nn(-c3ccc(NC(=O)Nc4ccc(Cl)c(C(F)(F)F)c4)cc3)cc2-c2ccncc2)cc1Cl | 0.474% (active)
CC(C)CNCC(O)COc1ccc(C(C)(C)c2ccc(OCC(O)CNCC(C)C)cc2)cc1 (configuration not stated) | 37.1%
Cc1ccc2[nH]c3nc4cccnc4c(C)c3c2c1 | 72.8%
O=C(Nc1ccc(-n2ccc3c(NC(=O)c4ccccc4)nccc32)cc1)c1ccc(Cl)c(C(F)(F)F)c1 | -3.15% (active)
COc1ccc(-c2nn(-c3ccc(NC(=O)Nc4ccc(Cl)c(Cl)c4)cc3)cc2-c2ccncc2)cc1Cl | 2.25% (active)
Nc1nccc2c1ccn2-c1cccc(NC(=O)c2ccc(N3CCOCC3)c(C(F)(F)F)c2)c1 | -14.5% (active)
COc1ccc(/C=C/C(=O)/C=C(/C=C/c2ccc(OC)c(OC)c2OC)OB(F)F)c(OC)c1OC | 22.8%
Cc1cc[n+](CCCC[n+]2ccc(C)cc2)cc1 | 90.5%
COC1=C(OC)C(=O)C=CC1=O | 104%
Cc1ccccc1C[P+](c1ccccc1)(c1ccccc1)c1ccccc1 | 14.5%
CC/C(=C(\CC)c1ccc(OCCN(CC)CC)cc1)c1ccc(OCCN(CC)CC)cc1 | 33.5%
COc1cccc(-c2nc3sccn3c2-c2ccnc(NCCNC(=O)Nc3cccc(C(F)(F)F)c3)n2)c1 | 33.5%
COc1ccc(-c2cnc(-c3ccc(F)cc3)[nH]2)cc1 | 30.6%
O=C(Nc1ccc(-n2cc(-c3ccncc3)c(-c3ccc(O)c(Cl)c3)n2)cc1)c1ccc(Cl)c(C(F)(F)F)c1 | 15%
O=C(Nc1ccc(-n2ccc3c(NC(=O)c4ccccc4)ncnc32)cc1)c1ccc(Cl)c(C(F)(F)F)c1 | 11.1%
C=CC(=O)Nc1cccc(Nc2nc(Nc3ccc(OCCOC(F)F)cc3)ncc2F)c1 | 37.4%
O=[N+]([O-])c1cccc(C(c2ccccc2)c2ccccc2)c1 | 87%
O=C(NCCNc1nccc(-c2c(-c3cccc(O)c3)nc3sccn23)n1)Nc1cccc(C(F)(F)F)c1 | 14%
O=C(Nc1cccc(-n2ccc3c(NC(=O)c4ccccc4)nccc32)c1)c1cc(N2CCOCC2)cc(C(F)(F)F)c1 | -3.61% (active)
O=C(Nc1ccc(-n2cc(-c3ccncc3)c(-c3ccc(O)c(Cl)c3)n2)cc1)c1cc(C(F)(F)F)cc(C(F)(F)F)c1 | 42.3%
